Source: PubChem BioAssay (NCI)
This is part of a sample that, as a whole, favours compounds with a hit. Of some 83,000 tested, about 20% had one in any assay.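 The endpoint reported here, percent growth, reads 100 for growth as untreated, 0 for no net growth and -100 for all cells dead.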 Unmarked numbers belong to inactive results. The source made the active and inactive calls. Rule for the calls: active = growth percent below 10; inactive = the rest.

Legend:
Assay in all cases: NCI-60 one-dose screen, 48 h (100 = growth as untreated, 0 = no growth, -100 = all killed)
Conditions in all cases: 10 µM
HCT-15 colon = tested on: HCT-15 colon
HT29 colon = tested on: HT29 colon
SNB-75 CNS = tested on: SNB-75 CNS
SNB-19 CNS = tested on: SNB-19 CNS
U251 CNS = tested on: U251 CNS
PC-3 prostate = tested on: PC-3 prostate
SK-MEL-5 melanoma = tested on: SK-MEL-5 melanoma
UACC-62 melanoma = tested on: UACC-62 melanoma
LOX IMVI melanoma = tested on: LOX IMVI melanoma
SK-MEL-28 melanoma = tested on: SK-MEL-28 melanoma
SK-MEL-2 melanoma = tested on: SK-MEL-2 melanoma
EKVX NSCLC = tested on: EKVX NSCLC
UO-31 renal = tested on: UO-31 renal
TK-10 renal = tested on: TK-10 renal
ACHN renal = tested on: ACHN renal
CAKI-1 renal = tested on: CAKI-1 renal
A498 renal = tested on: A498 renal
CCRF-CEM leukemia = tested on: CCRF-CEM leukemia
MOLT-4 leukemia = tested on: MOLT-4 leukemia

SMILES | growth (HCT-15 colon) | growth (HT29 colon) | growth (SNB-75 CNS) | growth (SNB-19 CNS) | growth (U251 CNS) | growth (PC-3 prostate) | growth (SK-MEL-5 melanoma) | growth (UACC-62 melanoma) | growth (LOX IMVI melanoma) | growth (SK-MEL-28 melanoma) | growth (SK-MEL-2 melanoma) | growth (EKVX NSCLC) | growth (UO-31 renal) | growth (TK-10 renal) | growth (ACHN renal) | growth (CAKI-1 renal) | growth (A498 renal) | growth (CCRF-CEM leukemia) | growth (MOLT-4 leukemia)
COCCOC(=O)NC(=O)Nc1ccc(C(=O)c2ccc(Cl)cc2)cc1 | 20.9% | 11.9% | 6.4% (active) | 41.3% | 37.8% | 32.1% | 5.54% (active) | 25.8% | 37.2% | 62.6% | 27.6% | 31.4% | 40.3% | 53.2% | 42.7% | 32.8% | 19.3% | 18.5% | 32.7%
COC(=O)[C@]12CC[C@@H](C)[C@H](C)[C@@H]1C1=CC[C@@H]3[C@@]4(C)CC(=O)[C@H](O)[C@@]5(C)COC(=C45)C[C@@]3(C)[C@]1(C)CC2 | -69.7% (active) | -61.2% (active) | -32.6% (active) | -54.1% (active) | -88.7% (active) | -32.3% (active) | -97.2% (active) | -75.3% (active) | -80.7% (active) | -41.8% (active) | -74.1% (active) | -55.5% (active) | -87.5% (active) | -76.5% (active) | -83.8% (active) | -36.9% (active) | -84.1% (active) | -40.1% (active) | -54.9% (active)
C=CCc1cc(Nc2c3ccc(Cl)cc3nc3ccc(OC)cc23)cc(CN(CC)CC)c1O | 9.53% (active) | 3.04% (active) | 13% | 20.6% | 12.5% | 9.79% (active) | -92.7% (active) | 19.1% | -32.9% (active) | 39.1% | 18.5% | 0.403% (active) | 5.47% (active) | 12.7% | 4.15% (active) | 7.85% (active) | 20.6% | 5.06% (active) | -20.3% (active)
CCc1cc2n(n1)-c1ncc(C(=O)OC)cc1Oc1ccccc1-2 | 96.7% | 112% | 89.4% | 109% | 94.4% | 97.5% | 96.2% | 102% | 96.8% | 120% | 106% | 98.5% | 88.8% | 96.1% | 108% | 94% | 101% | 95.2% | 95%
O=C1/C(=C/c2ccc(O)cc2O)N=C2SCCCN12 | 97.3% | 93.9% | 96.2% | 97% | 99.2% | 100% | 99.7% | 97.4% | 102% | 98.4% | 109% | 96.3% | 97.6% | 88.4% | 97.6% | 97.4% | – | 111% | 93.8%
CCCCCCCCCCN=C(c1ccc(N(C)C)cc1)c1ccc(N(C)C)cc1 | 12.9% | 9.42% (active) | 33.1% | 31.8% | 21.3% | 30.7% | 0.192% (active) | 31.7% | 42.1% | 59.7% | 23.3% | 29.3% | 52.8% | 55.7% | 43.3% | 35.7% | -9.41% (active) | 28.1% | 24.6%
S=c1c2ncccc2c(-c2ccccn2)nn1Cc1ccccn1 | 98.9% | 93.7% | 77.1% | 103% | 95% | 73.8% | 105% | 104% | 94.8% | 117% | 92.1% | 99.3% | 82.2% | 99.5% | 104% | 92.1% | 134% | 84.2% | 93.3%
CN(C1c2ccccc2Oc2ccccc21)S(=O)(=O)c1cc(Cl)ccc1Cl | 33.8% | 20.5% | 56.2% | 65.7% | 43.8% | 54.5% | 39.3% | 32.6% | 50.3% | 67% | 42.9% | 57.7% | 49.5% | 69% | 53.4% | 54.2% | 20.9% | – | 43.3%
O=C(NCCc1nccs1)c1cnc2c(S)cccc2c1 | 17.6% | 20.4% | 44.1% | 28.5% | 12.8% | 34.2% | -22.1% (active) | -6.53% (active) | 2.38% (active) | 30.5% | 22.6% | 16.3% | 12.9% | 38.5% | 29% | 19% | -2.06% (active) | 15.4% | 15.1%
N#Cc1ccc(-n2cnc(NC(=O)[C@H]3CCN(C#N)C3)c2)cc1 | 11.1% | 15.6% | -1.74% (active) | 35.1% | 7.35% (active) | 32% | 12.1% | 18.8% | 16.5% | 36.4% | -31.7% (active) | 20.4% | 18.6% | 21.1% | 11.8% | 34.9% | -18.4% (active) | 12.3% | 9.28% (active)
Cc1nc2cc(-n3c(-c4ccc(F)cc4)nc4ccccc4c3=O)ccc2n1Cc1ccccc1 | 3.41% (active) | -23.8% (active) | 6.2% (active) | 37.9% | 9.65% (active) | 9.75% (active) | -77% (active) | 0.751% (active) | 6.97% (active) | -60.3% (active) | 31.8% | 55.9% | 35.7% | 30.5% | 3.65% (active) | 30.6% | – | 65.9% | 34.7%
